In article PMC5349851, “Combinatorial bZIP dimers display complex DNA-binding specificity landscapes”:

Key:
Assay in all cases: SELEX-seq (CSI, HT-SELEX, round 3); SELEX-seq: 1x PBS (10 mM phosphate, 137 mM NaCl, 2.7 mM KCl) pH 7.6, 2.5 mM DTT, 50 ng/ul poly dI-dC, 0.1% BSA, 50 nM biotinylated bZIP (1:3 with partner for heterodimers), 100 nM library, room temperature, 1 h, 3 rounds; high values mean tight binding
Conditions in all cases: protein: recombinant;recombinant; copies: 1;1; dsDNA, one strand shown
ATF2;ATF2 = biological target: T1, ATF2;ATF2 (Homo sapiens;Homo sapiens, UniProt P15336;P15336 343-417;343-417, |)
T1 sequence 1: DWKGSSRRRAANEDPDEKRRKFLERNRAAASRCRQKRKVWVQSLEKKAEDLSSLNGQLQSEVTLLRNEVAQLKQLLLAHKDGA
T1 sequence 2: T1 sequence 1

JUNB;ATF3 = biological target: T2, JUNB;ATF3 (Homo sapiens;Homo sapiens, UniProt P17275;P18847 259-332;77-150, |)
T2 sequence 1: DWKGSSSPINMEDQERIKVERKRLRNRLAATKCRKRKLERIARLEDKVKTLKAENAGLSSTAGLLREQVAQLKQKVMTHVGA
T2 sequence 2: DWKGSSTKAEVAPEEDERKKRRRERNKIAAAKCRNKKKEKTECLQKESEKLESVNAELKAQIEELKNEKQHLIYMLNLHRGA

JUNB;CEBPG = biological target: T3, JUNB;CEBPG (Homo sapiens;Homo sapiens, UniProt P17275;P53567 259-332;52-130, |)
T3 sequence 1: T2 sequence 1
T3 sequence 2: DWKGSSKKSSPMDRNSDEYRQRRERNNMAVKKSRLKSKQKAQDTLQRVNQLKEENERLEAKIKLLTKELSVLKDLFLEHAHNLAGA

JUNB;JUN = JUNB;JUN (Homo sapiens;Homo sapiens, UniProt P17275;P05412 259-332;243-316, |)
Chain of JUNB;JUN (P05412 other isoform, or with tags, fused parts or gaps |): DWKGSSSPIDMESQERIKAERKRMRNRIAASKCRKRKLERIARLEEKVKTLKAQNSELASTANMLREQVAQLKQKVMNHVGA

JUNB;BATF3 = biological target: T4, JUNB;BATF3 (Homo sapiens;Homo sapiens, UniProt P17275;Q9NR55 259-332;26-99, |)
T4 sequence 1: T2 sequence 1
T4 sequence 2: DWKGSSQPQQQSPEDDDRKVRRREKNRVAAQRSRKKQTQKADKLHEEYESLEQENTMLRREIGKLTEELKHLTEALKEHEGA

JUNB;DBP = biological target: T5, JUNB;DBP (Homo sapiens;Homo sapiens, UniProt P17275;Q10586 259-332;246-324, |)
T5 sequence 1: T2 sequence 1
T5 sequence 2: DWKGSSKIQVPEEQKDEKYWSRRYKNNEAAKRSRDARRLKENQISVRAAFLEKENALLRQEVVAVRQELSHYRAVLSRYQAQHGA

BATF;ATF3 = biological target: T6, BATF;ATF3 (Homo sapiens;Homo sapiens, UniProt Q16520;P18847 17-90;77-150, |)
T6 sequence 1: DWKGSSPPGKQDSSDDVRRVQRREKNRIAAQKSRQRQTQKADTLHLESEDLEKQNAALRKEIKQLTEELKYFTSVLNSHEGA
T6 sequence 2: T2 sequence 2

FOSL1;ATF3 = biological target: T7, FOSL1;ATF3 (Homo sapiens;Homo sapiens, UniProt P15407;P18847 96-169;77-150, |)
T7 sequence 1: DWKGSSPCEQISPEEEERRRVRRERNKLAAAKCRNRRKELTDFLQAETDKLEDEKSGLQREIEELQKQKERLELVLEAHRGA
T7 sequence 2: T2 sequence 2

FOSL1;CEBPA = FOSL1;CEBPA (Homo sapiens;Homo sapiens, UniProt P15407;P49715 96-169;273-345, |)
FOSL1;JUN = FOSL1;JUN (Homo sapiens;Homo sapiens, UniProt P15407;P05412 96-169;243-316, |)
FOS;ATF3 = FOS;ATF3 (Homo sapiens;Homo sapiens, UniProt P01100;P18847 128-201;77-150, |)
Chain of FOS;ATF3 (P01100 other isoform, or with tags, fused parts or gaps |, chain 1 of 2, one chain of several): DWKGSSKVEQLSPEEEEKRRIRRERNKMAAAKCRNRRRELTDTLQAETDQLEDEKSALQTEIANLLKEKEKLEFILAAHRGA

FOS;ATF4 = FOS;ATF4 (Homo sapiens;Homo sapiens, UniProt P01100;P18848 128-201;269-346, |)
Chain of FOS;ATF4 (P01100 other isoform, or with tags, fused parts or gaps |, chain 1 of 2): as the sequence (P01100 other isoform, or with tags, fused parts or gaps |, chain 1 of 2, one chain of several) above
Chain of FOS;ATF4 (P18848 other isoform, or with tags, fused parts or gaps |, chain 2 of 2): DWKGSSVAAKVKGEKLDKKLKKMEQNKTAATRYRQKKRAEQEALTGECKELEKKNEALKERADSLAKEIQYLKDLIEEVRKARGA

BATF3;BATF3 = biological target: T8, BATF3;BATF3 (Homo sapiens;Homo sapiens, UniProt Q9NR55;Q9NR55 26-99;26-99, |)
T8 sequence 1: T4 sequence 2
T8 sequence 2: T4 sequence 2

XBP1;XBP1 = biological target: T9, XBP1;XBP1 (Homo sapiens;Homo sapiens, UniProt P17861;P17861 61-138;61-138, |)
T9 sequence 1: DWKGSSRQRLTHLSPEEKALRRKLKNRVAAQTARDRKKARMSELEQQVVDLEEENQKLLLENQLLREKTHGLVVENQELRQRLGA
T9 sequence 2: T9 sequence 1

DBP;DBP = biological target: T10, DBP;DBP (Homo sapiens;Homo sapiens, UniProt Q10586;Q10586 246-324;246-324, |)
T10 sequence 1: T5 sequence 2
T10 sequence 2: T5 sequence 2

JUNB;ATF4 = JUNB;ATF4 (Homo sapiens;Homo sapiens, UniProt P17275;P18848 259-332;269-346, |)
Chain of JUNB;ATF4 (P18848 other isoform, or with tags, fused parts or gaps |): as the sequence (P18848 other isoform, or with tags, fused parts or gaps |, chain 2 of 2) above

JUNB;ATF2 = biological target: T11, JUNB;ATF2 (Homo sapiens;Homo sapiens, UniProt P17275;P15336 259-332;343-417, |)
T11 sequence 1: T2 sequence 1
T11 sequence 2: T1 sequence 1

BATF;CEBPA = BATF;CEBPA (Homo sapiens;Homo sapiens, UniProt Q16520;P49715 17-90;273-345, |)
Chain of BATF;CEBPA (P49715 other isoform, or with tags, fused parts or gaps |): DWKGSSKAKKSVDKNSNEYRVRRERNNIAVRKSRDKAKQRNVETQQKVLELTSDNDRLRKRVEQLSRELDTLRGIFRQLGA

FOS;BATF3 = FOS;BATF3 (Homo sapiens;Homo sapiens, UniProt P01100;Q9NR55 128-201;26-99, |)
Chain of FOS;BATF3 (P01100 other isoform, or with tags, fused parts or gaps |): as the sequence (P01100 other isoform, or with tags, fused parts or gaps |, chain 1 of 2, one chain of several) above

FOSL1;BATF3 = biological target: T12, FOSL1;BATF3 (Homo sapiens;Homo sapiens, UniProt P15407;Q9NR55 96-169;26-99, |)
T12 sequence 1: T7 sequence 1
T12 sequence 2: T4 sequence 2

| Sequence | binding signal (ATF2;ATF2) | binding signal (JUNB;ATF3) | binding signal (JUNB;CEBPG) | binding signal (JUNB;JUN) | binding signal (JUNB;BATF3) | binding signal (JUNB;DBP) | binding signal (BATF;ATF3) | binding signal (FOSL1;ATF3) | binding signal (FOSL1;CEBPA) | binding signal (FOSL1;JUN) | binding signal (FOS;ATF3) | binding signal (FOS;ATF4) | binding signal (BATF3;BATF3) | binding signal (XBP1;XBP1) | binding signal (DBP;DBP) | binding signal (JUNB;ATF4) | binding signal (JUNB;ATF2) | binding signal (BATF;CEBPA) | binding signal (FOS;BATF3) | binding signal (FOSL1;BATF3) |
| --- | --- | --- | --- | --- | --- | --- | --- | --- | --- | --- | --- | --- | --- | --- | --- | --- | --- | --- | --- | --- |
| ATGACGGAAT | 0.0134 relative CSI intensity (max = 1) | 0.00128 relative CSI intensity (max = 1) | 0.00175 relative CSI intensity (max = 1) | 0.0196 relative CSI intensity (max = 1) | 0.00175 relative CSI intensity (max = 1) | 0.0141 relative CSI intensity (max = 1) | 0.019 relative CSI intensity (max = 1) | 0.0493 relative CSI intensity (max = 1) | 0.00381 relative CSI intensity (max = 1) | 0.00225 relative CSI intensity (max = 1) | 0.0362 relative CSI intensity (max = 1) | 0.00272 relative CSI intensity (max = 1) |  |  |  |  |  |  |  |  |
| ATGACGCAAT | 0.0881 relative CSI intensity (max = 1) | 0.0139 relative CSI intensity (max = 1) | 0.308 relative CSI intensity (max = 1) | 0.0103 relative CSI intensity (max = 1) | 0.026 relative CSI intensity (max = 1) | 0.162 relative CSI intensity (max = 1) | 0.0223 relative CSI intensity (max = 1) | 0.0466 relative CSI intensity (max = 1) | 0.765 relative CSI intensity (max = 1) | 0.0151 relative CSI intensity (max = 1) | 0.0598 relative CSI intensity (max = 1) | 0.0149 relative CSI intensity (max = 1) | 0.00125 relative CSI intensity (max = 1) | 0.00105 relative CSI intensity (max = 1) | 0.0702 relative CSI intensity (max = 1) | 0.0028 relative CSI intensity (max = 1) | 0.00356 relative CSI intensity (max = 1) | 0.00768 relative CSI intensity (max = 1) | 0.00954 relative CSI intensity (max = 1) |  |
| ATGATGCAAT | 0.00515 relative CSI intensity (max = 1) |  | 0.252 relative CSI intensity (max = 1) | 0.0548 relative CSI intensity (max = 1) | 0.00368 relative CSI intensity (max = 1) | 0.0471 relative CSI intensity (max = 1) |  | 0.00412 relative CSI intensity (max = 1) | 0.368 relative CSI intensity (max = 1) | 0.00257 relative CSI intensity (max = 1) | 0.0114 relative CSI intensity (max = 1) | 0.00384 relative CSI intensity (max = 1) |  |  | 0.00594 relative CSI intensity (max = 1) |  |  | 0.0115 relative CSI intensity (max = 1) |  | 0.00287 relative CSI intensity (max = 1) |
| ATGACGTCAT | 1 relative CSI intensity (max = 1) | 1 relative CSI intensity (max = 1) | 0.0649 relative CSI intensity (max = 1) | 0.769 relative CSI intensity (max = 1) | 1 relative CSI intensity (max = 1) | 1 relative CSI intensity (max = 1) | 0.113 relative CSI intensity (max = 1) | 0.156 relative CSI intensity (max = 1) | 0.261 relative CSI intensity (max = 1) | 0.478 relative CSI intensity (max = 1) | 0.117 relative CSI intensity (max = 1) | 1 relative CSI intensity (max = 1) | 0.904 relative CSI intensity (max = 1) | 0.222 relative CSI intensity (max = 1) | 0.0564 relative CSI intensity (max = 1) | 1 relative CSI intensity (max = 1) | 1 relative CSI intensity (max = 1) | 0.00178 relative CSI intensity (max = 1) | 1 relative CSI intensity (max = 1) | 0.282 relative CSI intensity (max = 1) |
| CCTGACGTCA | 0.144 relative CSI intensity (max = 1) | 0.031 relative CSI intensity (max = 1) | 0.00362 relative CSI intensity (max = 1) | 0.0172 relative CSI intensity (max = 1) | 0.0239 relative CSI intensity (max = 1) | 0.0067 relative CSI intensity (max = 1) | 0.0203 relative CSI intensity (max = 1) | 0.0517 relative CSI intensity (max = 1) | 0.00677 relative CSI intensity (max = 1) | 0.00953 relative CSI intensity (max = 1) | 0.0295 relative CSI intensity (max = 1) | 0.0251 relative CSI intensity (max = 1) | 0.0069 relative CSI intensity (max = 1) |  |  | 0.0113 relative CSI intensity (max = 1) | 0.0143 relative CSI intensity (max = 1) |  | 0.0279 relative CSI intensity (max = 1) | 0.0211 relative CSI intensity (max = 1) |
| ATGACGTAAT | 0.289 relative CSI intensity (max = 1) | 0.166 relative CSI intensity (max = 1) | 0.17 relative CSI intensity (max = 1) | 0.0997 relative CSI intensity (max = 1) | 0.0919 relative CSI intensity (max = 1) | 0.727 relative CSI intensity (max = 1) | 0.0836 relative CSI intensity (max = 1) | 0.0529 relative CSI intensity (max = 1) | 0.208 relative CSI intensity (max = 1) | 0.0392 relative CSI intensity (max = 1) | 0.0389 relative CSI intensity (max = 1) | 0.0605 relative CSI intensity (max = 1) | 0.0127 relative CSI intensity (max = 1) | 0.00422 relative CSI intensity (max = 1) | 0.487 relative CSI intensity (max = 1) | 0.0439 relative CSI intensity (max = 1) | 0.151 relative CSI intensity (max = 1) | 0.00231 relative CSI intensity (max = 1) | 0.0787 relative CSI intensity (max = 1) | 0.0576 relative CSI intensity (max = 1) |
